Inconclusive results are not listed. Calls of active or inactive are those of the source. How the source made its calls, unless noted: active means hit-call score of the fitted dose curve at least 0.9, where 1 is the maximum; inactive means score below 0.9.
Experiments:
[1] = ATG_NFI_CIS: Attagene CIS-FACTORIAL HepG2 Assay for human Nuclear Factor I (NFI) (AID 2282989); settings: HepG2 cis-regulatory reporter, NFI response element transcription; actives raise or lower the signal
In short: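 Endogenous TF activity in HepG2 cells transiently transfected with cis-element-driven multiplexed reporter units, read 24 h after dosing. Reporter mRNA quantified by RT-PCR, 6-FAM labelling, HpaI digestion and capillary electrophoresis; bidirectional fit versus DMSO.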

[2] = target: Myc proto-oncogene protein (Homo sapiens) (UniProt P01106); assay: ATG_Myc_CIS: Attagene CIS-FACTORIAL HepG2 Assay for human Myelocytomatosis (Myc) Proto-Oncogene Transcription Factor (AID 2282990); settings: HepG2, Attagene cis-reporter transcription factor activity; actives raise or lower the signal
In short: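 After 24 h chemical treatment of HepG2 cells carrying multiplexed cis-regulated reporter constructs, reporter transcripts quantified by RT-PCR and capillary electrophoresis of fluorescent fragments. Gain or loss fitted against DMSO baseline.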

[3] = ATG_NF_kB_CIS: Attagene CIS-FACTORIAL HepG2 Assay for human Nuclear Factor Kappa B (NF-kB) (AID 2282991); settings: HepG2 Attagene cis-factorial NF-kB reporter mRNA; actives raise or lower the signal
In short: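 HepG2 cells transfected with cis-promoter-driven reporter units, so endogenous transcription factor activity is measured. Reporter mRNA quantified 24 h after dosing by RT-PCR and capillary electrophoresis, with bidirectional fitting against DMSO.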

[4] = ATG_NRF2_ARE_CIS: Attagene CIS-FACTORIAL HepG2 Assay for human Nuclear Factor Erythroid 2 Related Factor 2 (NFR2) response to Antioxidant Response Elements (ARE) (AID 2282992); settings: HepG2 Attagene ARE/NRF2 reporter, transcription factor activity; actives raise or lower the signal;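 on AC50: reporter mRNA level measured by RT-PCR and capillary electrophoresis fluorescence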
In short: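 Fluorescence intensity of reporter-specific cDNA fragments, separated by capillary electrophoresis, reflects mRNA induction in transfected HepG2 cells at 24 h. Activity is fitted bidirectionally, DMSO serving as baseline.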

[5] = ATG_Oct_MLP_CIS: Attagene CIS-FACTORIAL HepG2 Assay for human Octamer-Binding Transcription Factor (Oct) (AID 2282993); settings: HepG2 Attagene cis-factorial Oct reporter, mRNA; actives raise or lower the signal
In short: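 HepG2 cells transiently transfected with cis-element-driven reporter transcription units (endogenous TF activity); 24 h compound exposure. Reporter mRNA quantified by RT-PCR, 6-FAM labelling, HpaI digestion and capillary electrophoresis; bidirectional fit versus DMSO baseline.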

[6] = target: Cellular tumor antigen p53 (Homo sapiens) (UniProt P04637); assay: ATG_p53_CIS: Attagene CIS-FACTORIAL HepG2 Assay for human p53 Transcription Factor (AID 2282994); settings: HepG2 p53 cis-element reporter, Attagene mRNA; actives raise or lower the signal
In short: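 Transiently transfected HepG2 (multiple cis reporter transcription units); exposure 24 h; reporter RNA via RT-PCR, 6-FAM extension, 2 h HpaI digest at 37 C, CE detection; DMSO baseline.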

[7] = BSK_3C_TissueFactor: BioMAP Diversity Plus: 3C Assay for Tissue Factor Biomarker Activity (AID 2282997); settings: BioMAP 3C HUVEC, tissue factor biomarker readout; actives raise or lower the signal
In short: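 In this endothelial system, HUVEC are treated for 24 h and Tissue Factor is assessed by ELISA, normalised to DMSO.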

[8] = BSK_3C_VCAM1: BioMAP Diversity Plus: 3C Assay for Vascular cell adhesion molecule 1 (VCAM1) Biomarker Activity (AID 2282999); settings: BioMAP 3C HUVEC, VCAM1 ELISA, cytokine-stimulated; actives raise or lower the signal
In short: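 Activity fitted in both directions relative to DMSO, with ELISA measurement of the surface marker on primary HUVEC (3C) at 24 h post-treatment; parallel SRB staining (0.1% SRB, TCA-fixed, 560 nm) flagged overt cytotoxicity.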

[9] = BSK_4H_Eotaxin3: BioMAP Diversity Plus: 4H Assay for Eotaxin 3 Biomarker Activity (AID 2283000); settings: primary human endothelial cells (HUVEC); actives raise or lower the signal
In short: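 ELISA quantitation of CCL26 (Eotaxin-3) protein from chemically dosed human vascular endothelial cells at 24 h; increases and decreases both scored relative to DMSO-treated baseline.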

[10] = target: human Peroxisome Proliferator-activated Receptor alpha (PPARa), PPARA (gene 5465) (UniProt Q07869); assay: ATG_PPARa_TRANS: Attagene TRANS-FACTORIAL HepG2 Assay for human Peroxisome Proliferator-activated Receptor alpha (PPARa) (AID 2283001; active means hit-call score of the fitted dose curve at least 0.9, where 1 is the maximum;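 on AC50: potency for gain of reporter signal over DMSO so agonist or activator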)
In short: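 Transfected HepG2 cells treated with test chemical for 24 h. RNA isolated, reverse-transcribed with oligo(dT), PCR-amplified, FAM-labelled and HpaI-digested. Fragments sized by capillary electrophoresis; gain-of-signal fit relative to DMSO.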

[11] = target: human Peroxisome Proliferator-activated Receptor delta (PPARd), PPARD (gene 5467) (UniProt Q03181); assay: ATG_PPARd_TRANS: Attagene TRANS-FACTORIAL HepG2 Assay for human Peroxisome Proliferator-activated Receptor delta (PPARd) (AID 2283002; active means hit-call score of the fitted dose curve at least 0.9, where 1 is the maximum)
In short: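 Read-out is induced reporter mRNA, quantified by RT-PCR with fluorescent labelling and capillary electrophoresis after 24 h dosing. Cells are HepG2 transiently carrying multiple GAL4-UAS reporter units driven by exogenous NR-GAL4 chimeras; DMSO serves as baseline.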

[12] = read-out: Intercellular Adhesion Molecule 1 (ICAM1), ICAM1 (gene 3383); assay: BSK_3C_ICAM1: BioMAP Diversity Plus: 3C Assay for Intercellular Adhesion Molecule 1 (ICAM1) Biomarker Activity (AID 2283003); settings: primary human endothelial cells (HUVEC); actives raise or lower the signal
In short: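 ELISA read-out of ICAM-1; HUVEC (primary human), 3C system, 24 h post-dosing; bidirectional fit vs DMSO baseline.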

[13] = BSK_3C_Proliferation: Cell Proliferation Assessment in the BioMAP Diversity Plus: 3C Assay (AID 2283006); settings: primary human endothelial cells (HUVEC);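 on AC50: potency may reflect either rise or fall in cell number versus DMSO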
In short: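 HUVEC, sub-confluent; 48 h chemical exposure; 10% TCA fix, 0.1% SRB stain, A560 total protein. Gain or loss of signal fitted both directions vs DMSO control.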

[14] = target: Peroxisome proliferator-activated receptor gamma (Homo sapiens) (UniProt P37231); assay: ATG_PPARg_TRANS: Attagene TRANS-FACTORIAL HepG2 Assay for human Peroxisome Proliferator-activated Receptor-gamma (PPARg) (AID 2283007; active means hit-call score of the fitted dose curve at least 0.9, where 1 is the maximum)
In short: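 HepG2 cells are transiently transfected with GAL4-UAS reporter units driven by chimeric NR-Gal4 fusions and dosed for 24 h. Reporter mRNA is quantified by RT-PCR, 6-FAM labelling, HpaI digestion and capillary electrophoresis. Induction is scored against DMSO.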

[15] = target: Nuclear receptor subfamily 1 group I member 2 (Homo sapiens) (UniProt O75469); assay: ATG_PXR_TRANS: Attagene TRANS-FACTORIAL HepG2 Assay for human Pregnane X Receptor (PXR) (AID 2283008; active means hit-call score of the fitted dose curve at least 0.9, where 1 is the maximum)
In short: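 Transient HepG2 transfectants carrying multiplexed reporter transcription units; PXR activity read through a Gal4 chimera. 24 h exposure. RT-PCR/CE fluorescence; upward curve fit referenced to DMSO.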

[16] = target: Retinoic acid receptor alpha (Homo sapiens) (UniProt P10276); assay: ATG_RARa_TRANS: Attagene TRANS-FACTORIAL HepG2 Assay for human Retinoic Acid Receptor alpha (RARa) (AID 2283005; active means hit-call score of the fitted dose curve at least 0.9, where 1 is the maximum)
In short: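 Reporter transcripts, measured by RT-PCR with fluorescent labeling and capillary electrophoresis after 24 h dosing, reflect activity of an exogenous human RARa–GAL4 fusion in transiently transfected HepG2. Fitted for increase relative to DMSO.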

[17] = target: human RAR-related Orphan Receptor beta (RORb), RORB (gene 6096) (UniProt Q92753); assay: ATG_RORb_TRANS: Attagene TRANS-FACTORIAL HepG2 Assay for human RAR-related Orphan Receptor beta (RORb) (AID 2283010; active means hit-call score of the fitted dose curve at least 0.9, where 1 is the maximum)
In short: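 HepG2, transient MRTU transfection (GAL4-UAS reporters, exogenous NR-Gal4 chimeras); 24 h compound exposure; total RNA → RT-PCR → 6-FAM primer extension → HpaI digest → CE fluorescence. Positive direction vs DMSO baseline.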

[18] = target: human Retinoic Acid Receptor beta (RARb), RARB (gene 5915) (UniProt P10826); assay: ATG_RARb_TRANS: Attagene TRANS-FACTORIAL HepG2 Assay for human Retinoic Acid Receptor beta (AID 2283004; active means hit-call score of the fitted dose curve at least 0.9, where 1 is the maximum)
In short: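 Fluorescent capillary-electrophoresis detection of GAL4-UAS reporter mRNA defines the endpoint, with induction over DMSO-treated wells scored as activity. Transiently transfected human hepatoma HepG2 cells expressing exogenous NR–Gal4 proteins are exposed to test chemicals for 24 h.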

[19] = target: human Retinoic Acid Receptor gamma (RARg), RARG (gene 5916) (UniProt P13631); assay: ATG_RARg_TRANS: Attagene TRANS-FACTORIAL HepG2 Assay for human Retinoic Acid Receptor gamma (RARg) (AID 2283009; active means hit-call score of the fitted dose curve at least 0.9, where 1 is the maximum)
In short: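 Readout: reporter transcript levels via RT-PCR, 6-FAM primer-extension labelling, HpaI digestion and capillary electrophoresis. Cells: HepG2 carrying transfected RARg-GAL4 chimera plus UAS reporter set. Dosing 24 h; DMSO negative control.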

Measured: AC50

Chain of Peroxisome proliferator-activated receptor gamma (Homo sapiens) (P37231 whole entry, looked up, the tested form may be a part): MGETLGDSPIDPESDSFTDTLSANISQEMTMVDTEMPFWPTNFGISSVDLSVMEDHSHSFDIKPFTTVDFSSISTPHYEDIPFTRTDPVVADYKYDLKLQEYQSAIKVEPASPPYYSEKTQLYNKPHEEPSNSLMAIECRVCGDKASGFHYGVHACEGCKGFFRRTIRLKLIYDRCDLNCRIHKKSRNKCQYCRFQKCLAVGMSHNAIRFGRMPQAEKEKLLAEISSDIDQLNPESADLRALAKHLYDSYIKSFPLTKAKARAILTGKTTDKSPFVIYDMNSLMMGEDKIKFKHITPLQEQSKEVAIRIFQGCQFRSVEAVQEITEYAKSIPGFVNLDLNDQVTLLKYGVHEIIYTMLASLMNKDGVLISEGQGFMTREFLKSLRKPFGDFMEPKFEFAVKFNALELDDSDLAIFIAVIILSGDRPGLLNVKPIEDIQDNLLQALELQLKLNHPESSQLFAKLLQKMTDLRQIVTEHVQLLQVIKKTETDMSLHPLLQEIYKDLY
Chain of human Peroxisome Proliferator-activated Receptor alpha (PPARa), PPARA (gene 5465) (Q07869 whole entry, looked up, the tested form may be a part): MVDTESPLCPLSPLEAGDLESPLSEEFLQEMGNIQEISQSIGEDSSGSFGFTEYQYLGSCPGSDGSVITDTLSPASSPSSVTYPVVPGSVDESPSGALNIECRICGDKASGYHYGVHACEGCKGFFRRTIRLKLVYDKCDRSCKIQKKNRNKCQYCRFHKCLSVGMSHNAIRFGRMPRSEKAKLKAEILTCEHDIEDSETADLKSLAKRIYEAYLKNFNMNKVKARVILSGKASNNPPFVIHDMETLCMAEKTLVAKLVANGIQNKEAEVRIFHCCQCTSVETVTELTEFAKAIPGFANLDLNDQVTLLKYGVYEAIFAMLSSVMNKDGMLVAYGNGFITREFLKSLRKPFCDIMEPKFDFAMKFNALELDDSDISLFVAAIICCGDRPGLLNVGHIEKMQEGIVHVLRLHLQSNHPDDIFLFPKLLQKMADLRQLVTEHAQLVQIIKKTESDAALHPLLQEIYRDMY
Chain of human RAR-related Orphan Receptor beta (RORb), RORB (gene 6096) (Q92753 whole entry, looked up, the tested form may be a part): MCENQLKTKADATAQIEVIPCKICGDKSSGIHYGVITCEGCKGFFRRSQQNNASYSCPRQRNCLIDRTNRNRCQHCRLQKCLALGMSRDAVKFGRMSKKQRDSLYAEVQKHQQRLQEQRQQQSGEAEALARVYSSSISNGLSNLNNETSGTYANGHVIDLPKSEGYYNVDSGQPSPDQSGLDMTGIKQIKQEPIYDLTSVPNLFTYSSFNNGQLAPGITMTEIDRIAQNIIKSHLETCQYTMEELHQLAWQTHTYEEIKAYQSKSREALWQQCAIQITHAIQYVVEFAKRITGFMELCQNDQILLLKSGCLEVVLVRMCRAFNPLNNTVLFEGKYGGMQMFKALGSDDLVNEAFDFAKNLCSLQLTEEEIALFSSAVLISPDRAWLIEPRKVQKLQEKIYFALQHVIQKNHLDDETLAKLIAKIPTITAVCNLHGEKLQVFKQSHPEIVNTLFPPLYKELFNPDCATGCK
Chain of Cellular tumor antigen p53 (Homo sapiens) (P04637 whole entry, looked up): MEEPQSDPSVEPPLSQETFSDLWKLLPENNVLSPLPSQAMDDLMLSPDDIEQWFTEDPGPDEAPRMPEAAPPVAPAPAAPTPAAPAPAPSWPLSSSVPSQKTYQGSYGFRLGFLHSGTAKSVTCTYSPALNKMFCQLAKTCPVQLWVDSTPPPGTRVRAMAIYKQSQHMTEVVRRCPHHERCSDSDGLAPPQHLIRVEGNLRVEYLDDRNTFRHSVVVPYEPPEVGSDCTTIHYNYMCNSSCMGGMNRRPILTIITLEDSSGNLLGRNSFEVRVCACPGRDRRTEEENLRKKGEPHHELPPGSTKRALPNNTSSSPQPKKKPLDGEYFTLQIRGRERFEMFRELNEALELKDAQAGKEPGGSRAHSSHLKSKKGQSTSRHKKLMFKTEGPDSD
Chain of human Peroxisome Proliferator-activated Receptor delta (PPARd), PPARD (gene 5467) (Q03181 whole entry, looked up, the tested form may be a part): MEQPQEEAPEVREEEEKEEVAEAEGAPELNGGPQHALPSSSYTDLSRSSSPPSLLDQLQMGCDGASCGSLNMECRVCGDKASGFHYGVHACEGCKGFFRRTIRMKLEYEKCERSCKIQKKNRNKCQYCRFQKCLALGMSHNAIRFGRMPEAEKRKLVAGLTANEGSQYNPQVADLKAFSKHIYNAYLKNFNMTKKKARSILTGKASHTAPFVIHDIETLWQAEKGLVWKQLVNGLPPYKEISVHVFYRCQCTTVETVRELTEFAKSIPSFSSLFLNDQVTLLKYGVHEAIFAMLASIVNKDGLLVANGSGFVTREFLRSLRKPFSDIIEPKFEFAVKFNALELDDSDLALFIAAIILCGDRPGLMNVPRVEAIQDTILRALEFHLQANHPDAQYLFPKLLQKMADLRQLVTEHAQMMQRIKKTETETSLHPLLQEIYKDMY
Chain of Myc proto-oncogene protein (Homo sapiens) (P01106 whole entry, looked up, the tested form may be a part): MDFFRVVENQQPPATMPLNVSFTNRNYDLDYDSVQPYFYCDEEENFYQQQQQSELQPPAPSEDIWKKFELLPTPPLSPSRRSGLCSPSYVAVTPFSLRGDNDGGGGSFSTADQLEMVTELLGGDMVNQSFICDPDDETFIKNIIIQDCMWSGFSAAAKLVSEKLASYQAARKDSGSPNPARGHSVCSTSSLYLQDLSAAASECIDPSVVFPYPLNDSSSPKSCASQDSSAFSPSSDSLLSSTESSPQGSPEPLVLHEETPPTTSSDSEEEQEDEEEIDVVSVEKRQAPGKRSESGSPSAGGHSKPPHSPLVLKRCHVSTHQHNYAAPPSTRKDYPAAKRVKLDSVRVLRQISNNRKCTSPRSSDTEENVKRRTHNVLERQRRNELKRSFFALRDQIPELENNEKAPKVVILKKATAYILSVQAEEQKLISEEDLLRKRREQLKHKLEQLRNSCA
Chain of human Retinoic Acid Receptor beta (RARb), RARB (gene 5915) (P10826 whole entry, looked up, the tested form may be a part): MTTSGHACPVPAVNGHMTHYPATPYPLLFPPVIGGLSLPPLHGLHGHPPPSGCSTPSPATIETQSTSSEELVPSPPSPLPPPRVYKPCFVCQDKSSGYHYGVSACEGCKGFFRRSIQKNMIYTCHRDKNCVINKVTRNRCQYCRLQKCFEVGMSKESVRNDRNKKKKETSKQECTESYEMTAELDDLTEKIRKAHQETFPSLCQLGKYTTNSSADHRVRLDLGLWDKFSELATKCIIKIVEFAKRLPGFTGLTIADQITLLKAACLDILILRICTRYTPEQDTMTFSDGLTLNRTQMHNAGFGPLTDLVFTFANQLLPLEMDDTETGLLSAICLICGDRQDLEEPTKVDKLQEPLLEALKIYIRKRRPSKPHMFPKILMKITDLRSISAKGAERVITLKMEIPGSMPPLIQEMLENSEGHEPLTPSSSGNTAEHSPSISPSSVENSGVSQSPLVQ
Chain of human Retinoic Acid Receptor gamma (RARg), RARG (gene 5916) (P13631 whole entry, looked up, the tested form may be a part): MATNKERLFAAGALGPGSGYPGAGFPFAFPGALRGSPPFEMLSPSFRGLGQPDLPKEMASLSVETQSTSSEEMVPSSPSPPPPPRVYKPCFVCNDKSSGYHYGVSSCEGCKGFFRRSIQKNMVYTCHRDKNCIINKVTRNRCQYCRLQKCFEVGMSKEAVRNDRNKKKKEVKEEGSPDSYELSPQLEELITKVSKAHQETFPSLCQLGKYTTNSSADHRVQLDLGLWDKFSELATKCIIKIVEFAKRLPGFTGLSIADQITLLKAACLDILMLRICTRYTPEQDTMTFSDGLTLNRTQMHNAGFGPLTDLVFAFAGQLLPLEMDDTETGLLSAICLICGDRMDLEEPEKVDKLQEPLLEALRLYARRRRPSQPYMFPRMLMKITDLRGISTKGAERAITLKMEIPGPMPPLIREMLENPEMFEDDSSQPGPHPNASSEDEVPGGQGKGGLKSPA
Chain of Nuclear receptor subfamily 1 group I member 2 (Homo sapiens) (O75469 whole entry, looked up, the tested form may be a part): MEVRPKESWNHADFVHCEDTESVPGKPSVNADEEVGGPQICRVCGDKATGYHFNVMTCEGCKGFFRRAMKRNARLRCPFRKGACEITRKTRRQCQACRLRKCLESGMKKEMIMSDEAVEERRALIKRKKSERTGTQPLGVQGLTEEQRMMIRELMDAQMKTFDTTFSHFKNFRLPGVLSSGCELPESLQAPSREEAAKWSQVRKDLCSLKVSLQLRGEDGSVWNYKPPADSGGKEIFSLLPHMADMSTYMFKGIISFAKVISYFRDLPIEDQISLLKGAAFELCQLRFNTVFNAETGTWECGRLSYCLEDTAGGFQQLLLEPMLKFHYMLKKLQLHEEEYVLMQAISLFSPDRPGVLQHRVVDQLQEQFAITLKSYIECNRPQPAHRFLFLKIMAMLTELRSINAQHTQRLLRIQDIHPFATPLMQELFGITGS
Chain of Retinoic acid receptor alpha (Homo sapiens) (P10276 whole entry, looked up, the tested form may be a part): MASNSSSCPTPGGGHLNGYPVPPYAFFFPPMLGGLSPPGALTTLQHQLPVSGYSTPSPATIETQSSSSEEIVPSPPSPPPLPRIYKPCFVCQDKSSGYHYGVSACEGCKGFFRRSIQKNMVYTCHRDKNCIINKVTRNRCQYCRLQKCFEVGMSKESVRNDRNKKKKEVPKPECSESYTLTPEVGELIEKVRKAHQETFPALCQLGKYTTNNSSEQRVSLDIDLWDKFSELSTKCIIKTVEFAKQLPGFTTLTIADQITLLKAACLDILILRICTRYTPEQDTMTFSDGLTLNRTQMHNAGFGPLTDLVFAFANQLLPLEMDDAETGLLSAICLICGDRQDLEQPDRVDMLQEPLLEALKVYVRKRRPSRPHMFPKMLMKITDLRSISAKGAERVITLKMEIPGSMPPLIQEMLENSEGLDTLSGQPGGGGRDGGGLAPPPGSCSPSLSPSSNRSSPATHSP

CN(C)C(=S)SC(=S)N(C)C
active: [4] 22.9 µM | [8] 19.9 µM | [9] 31.4 µM | [13] 19.9 µM | [14] 20.9 µM
not listed: [16] | [17] | [18] | [19]
inactive: all other assays above

CCC1(c2ccccc2)C(=O)NCNC1=O
inactive: [1] | [2] | [3] | [4] | [5] | [6]

C=Cc1ccncc1
active: [1] 21.8 µM | [3] 61.5 µM | [4] 25.1 µM | [5] 26.8 µM | [11] 25.6 µM | [14] 77.4 µM
inactive: [2] | [6] | [10] | [16] | [15] | [17]

c1ccc2cc(Nc3ccc(Nc4ccc5ccccc5c4)cc3)ccc2c1
active: [7] 13.9 µM
not listed: [16] | [17] | [18] | [19]
inactive: all other assays above

NC(=S)NNC(N)=S
not listed: [7] | [8] | [9] | [12] | [13] | [17] | [19]
inactive: all other assays above

CCCCCCCCCCCCCC(=O)OCC(O)CO (configuration not stated)
active: [4] 112 µM
not listed: [7] | [8] | [9] | [12] | [13] | [14] | [17]
inactive: all other assays above

NCCNc1cccc2ccccc12
active: [1] 178 µM | [2] 168 µM | [5] 176 µM | [6] 50.9 µM | [10] 150 µM | [14] 125 µM
not listed: [7] | [8] | [9] | [12] | [13]
inactive: all other assays above

CC(C)CCCCCCCCCCCCCCC(=O)O
active: [14] 30.2 µM
not listed: [7] | [8] | [9] | [12] | [13] | [18] | [19]
inactive: all other assays above

C[C@@H]1CCN(C(=O)[C@H](CCCN=C(N)N)NS(=O)(=O)c2cccc3c2NC[C@H](C)C3)[C@@H](C(=O)O)C1
not listed: [10] | [11] | [15] | [16] | [17]
inactive: all other assays above

Reference: PubChem BioAssay (EPA / NIEHS)
